This excerpt belongs to a sample that is enriched for hits.
ST2 inh: blocks human ST2 binding to IL-33 | AlphaLISA ST2-Fc/biotin-IL-33 interaction, 1 h | AID 1259354 | hit rate 2.3% among 78,000 | Q01638 | inhibition, % for hits at 17 µM; in the data active = inhibition above about 30%
Target sequence (Q01638 whole entry, looked up): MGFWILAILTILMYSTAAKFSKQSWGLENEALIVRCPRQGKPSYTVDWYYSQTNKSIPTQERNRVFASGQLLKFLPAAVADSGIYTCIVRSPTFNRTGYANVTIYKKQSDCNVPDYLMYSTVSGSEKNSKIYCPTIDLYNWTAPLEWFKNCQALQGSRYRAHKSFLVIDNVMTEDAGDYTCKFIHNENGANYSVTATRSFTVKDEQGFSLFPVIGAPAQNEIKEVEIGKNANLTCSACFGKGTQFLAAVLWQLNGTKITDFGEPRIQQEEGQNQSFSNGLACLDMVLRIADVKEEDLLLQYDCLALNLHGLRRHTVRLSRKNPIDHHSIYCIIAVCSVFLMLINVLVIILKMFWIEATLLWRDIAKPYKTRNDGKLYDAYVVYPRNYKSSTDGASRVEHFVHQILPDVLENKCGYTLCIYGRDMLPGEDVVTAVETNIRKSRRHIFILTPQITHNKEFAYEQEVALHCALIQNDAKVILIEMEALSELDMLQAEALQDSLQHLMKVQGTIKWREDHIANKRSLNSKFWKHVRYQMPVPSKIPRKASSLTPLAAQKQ
Active calls of the source: *.

Results for O=C1c2c(O)cc(O)cc2OC(c2ccc(O)c(O)c2)C1O (stereo not given) ?
ST2 inh: inactive

What do the screens show for `Cc1ccc(C)c(S(=O)(=O)Nc2ccccc2Cl)c1`?
ST2 inh: inactive

Results for CC(NC(=O)c1cc2ccccc2o1)c1ccccc1 (stereo not given) ?
ST2 inh: inactive

What do the screens show for `COc1ccc(Cc2c(O)nc3n(c2=O)CCCS3)cc1`?
ST2 inh: inactive

How did O=C(C1CC1)N1CCc2cc(Br)cc(S(=O)(=O)N3CCCCC3)c21 do in these assays?
ST2 inh: inactive

What do the screens show for `CC(C)OCCCNC(=O)c1cc2cc3ccc(Cl)cc3nc2o1`?
ST2 inh: inactive

What do the screens show for `Cn1cc(C=C2C(=O)OC3(CCCCC3)OC2=O)c2ccccc21`?
ST2 inh: 41%*

What do the screens show for `O=C(O)c1[nH]c2ccc(Cl)cc2c1CC(=O)N1CCN(c2cccc(Cl)c2)CC1`?
ST2 inh: inactive

How did O=c1[nH]nc(CSc2ccc([N+](=O)[O-])cc2)[nH]1 do in these assays?
ST2 inh: inactive

How did COc1ccc(-n2c(C)c3c(C)nnc(C)c3c2C)cc1OC do in these assays?
ST2 inh: 31%*

How did c1ccc(N=c2scc(-c3ccccc3)n2Cc2cccnc2)cc1 do in these assays?
ST2 inh: 41%*

Results for O=C(CN1N=C(c2ccccc2)CCC1=O)NC1CCCCCC1 ?
ST2 inh: inactive

Results for O=C1NC(=Nc2ccccc2)SC1Cc1cccc([N+](=O)[O-])c1 (stereo not given) ?
ST2 inh: inactive

Results for CCC(C)OC(=O)C1=C(C)NC2=C(C(=O)C(C(=O)OC)C(C)C2)C1c1ccc(C)cc1 (stereo not given) ?
ST2 inh: inactive

Results for COc1ccc(NC(=O)CN2C(=O)CC(c3ccccc3)=Nc3ccccc32)cc1OC ?
ST2 inh: inactive

What do the screens show for `COc1ccc(NC(=O)N[C@H]2C[C@H]3C(=O)N[C@H](Cc4ccccc4)C(=O)N3C2)cc1`?
ST2 inh: inactive

How did COc1cccc(/C=C2\SC(N3CCN(C)CC3)=NC2=O)c1OC do in these assays?
ST2 inh: inactive

What do the screens show for `Cc1ccc(CCN2C(=O)CCC2(C)C(=O)NC2CCCCC2)cc1` (stereo not given)?
ST2 inh: inactive

What do the screens show for `CCCC(=O)Nc1ccc(CC(=O)NCc2ccno2)cc1`?
ST2 inh: inactive

Results for Nc1ccc(Nc2ccccc2)c(Cl)c1 ?
ST2 inh: 44%*

Results for COc1ccc(NS(=O)(=O)c2ccccc2)cc1 ?
ST2 inh: inactive

What do the screens show for `CC(=O)Nc1ccccc1C(=O)c1ccccc1C(=O)O`?
ST2 inh: inactive

Results for Cc1c(-c2ccccc2F)[nH]c2ccc(CNC(=O)CCn3cncn3)cc12 ?
ST2 inh: inactive

Results for O=C(CC1=CCNCC1)N1CCC(c2cc(-c3ccccc3Cl)n[nH]2)CC1 ?
ST2 inh: inactive

What do the screens show for `Cc1cc(Nc2ccccc2C)n2ncnc2n1`?
ST2 inh: inactive

What do the screens show for `COc1ccc(N=Cc2c(O)n(-c3ccccc3C)c(=O)c3ccccc23)c(OC)c1`?
ST2 inh: 43%*

Results for COc1cc(OC)c(NC(=O)COc2ccc(Br)cc2)cc1Cl ?
ST2 inh: inactive

What do the screens show for `COc1ccccc1/C=C/C1=NC(=C\c2ccc(Cl)cc2)/C(=O)O1`?
ST2 inh: inactive

How did O=C(Nc1sc2c(c1C(=O)NCC1CCCO1)CCCC2)c1ccccc1Br (stereo not given) do in these assays?
ST2 inh: inactive

Results for COc1ccc(OC)c(C2NC(=O)c3c(sc4c3CCN(C)C4)N2)c1 (stereo not given) ?
ST2 inh: inactive

Results for CCn1c(C2CCN(C(=O)C(C)n3cncn3)CC2)nn(C)c1=O (stereo not given) ?
ST2 inh: inactive

How did CCN(CC)CCNC(=O)CSc1cc(=O)n(C)c2ccccc12 do in these assays?
ST2 inh: inactive

Results for COc1ccc(NC2CCCN(C(=O)/C=C/c3cccc(Cl)c3)C2)cc1OC (stereo not given) ?
ST2 inh: inactive

What do the screens show for `O=C(Cc1cccs1)N1CCC(Cc2ccccc2)CC1`?
ST2 inh: inactive

How did CCOc1ccccc1N1CCN(Cc2ccsc2)CC1 do in these assays?
ST2 inh: inactive

How did O=C(COc1ccccc1)Nc1ccc(Cl)cc1 do in these assays?
ST2 inh: inactive

What do the screens show for `COC(=O)c1[nH]ncc1CN1CCC(N2CCCC2=O)CC1`?
ST2 inh: inactive

Results for COc1c(Cl)cc(Cl)cc1/C=C1\N=C(c2ccccc2)OC1=O ?
ST2 inh: inactive

What do the screens show for `CC12CC(NC(=O)N1c1ccc(C(=O)NCc3ccco3)cc1)c1ccccc1O2` (stereo not given)?
ST2 inh: inactive

Results for CCOC(=O)CSc1cn(Cc2ccc(Cl)cc2)c2ccccc12 ?
ST2 inh: inactive

What do the screens show for `Cc1cc(Cc2ccc(NC(=O)c3cccs3)c(C)c2)ccc1NC(=O)c1cccs1`?
ST2 inh: inactive

How did CC(SC12CC3CC(CC(C3)C1)C2)C(=O)O (stereo not given) do in these assays?
ST2 inh: inactive

How did COc1ccc(/C=C2\SC(c3ccc(C)cc3)=NC2=O)cc1OC do in these assays?
ST2 inh: 30%*

How did COc1ccc2[nH]c3c(c2c1)CCNC3=O do in these assays?
ST2 inh: inactive

Results for Cc1ccc(C(=O)Nc2nc(-c3ccc(F)cc3)cs2)o1 ?
ST2 inh: inactive

How did CC(C)N1CCC[C@H]1c1nc(-c2ccc(-n3ccnc3)nc2)no1 do in these assays?
ST2 inh: 35%*

How did CC(C)Oc1ccc(NC(=O)c2ccc(Br)cc2)cc1 do in these assays?
ST2 inh: inactive

Results for CO[C@H]1[C@H](NC(=O)Cc2ccccc2)c2ccccc2C12CCN(C(=O)c1cccc(C)c1)CC2 ?
ST2 inh: inactive

How did CCOc1ccc(NC(=O)c2c(-c3ccccc3)noc2C)c([N+](=O)[O-])c1 do in these assays?
ST2 inh: 38%*

How did Cc1cccc(/C=C2\N=C(c3ccc4c(c3)OCO4)OC2=O)c1 do in these assays?
ST2 inh: inactive

What do the screens show for `O=C1CCCC2=C1C(c1ccc([N+](=O)[O-])cc1)Nc1ccccc1N2` (stereo not given)?
ST2 inh: inactive

Results for COc1cc(NC(=O)[C@@H]2C[C@@H]2c2ccccc2)c(OC)cc1Cl ?
ST2 inh: inactive

Results for Cc1ccc(NC2=CC(=NS(=O)(=O)c3ccc(F)cc3)c3ccccc3C2=O)cc1 ?
ST2 inh: 69%*

Results for O=C(Nc1cc2cccc([N+](=O)[O-])c2oc1=O)c1cccc(I)c1 ?
ST2 inh: inactive

What do the screens show for `O=C(NCc1ccccc1-n1ccnc1)c1ccc(-n2cnnc2)cc1`?
ST2 inh: inactive

What do the screens show for `COc1ccc(/C=C(/NC(=O)c2cccs2)C(=O)NC(C)(C)C)cc1OC`?
ST2 inh: inactive

Assay outcomes from PubChem BioAssay.
